PubChem BioAssay
Calls of active or inactive are those of the source.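 The calls were made as follows: active = mean inhibition above 46.68%, the untreated control wells mean plus 3 SD; inactive = the rest.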

biological target: Nuclear receptor coactivator 1 (Homo sapiens) (UniProt Q15788); test: NCOA1 GAL4-fusion reporter inhibition – cell-based, luminescence, quadruplicate, confirmation (AID 588820); conditions: HEK293 GAL4-SRC1 luciferase reporter, at 3.6 µM, stronger effect = higher value;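 also: 0% = DMSO wells and 100% = gossypol 36 µM treated wells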
Sequence (Q15788 whole entry, looked up, the tested form may be a part): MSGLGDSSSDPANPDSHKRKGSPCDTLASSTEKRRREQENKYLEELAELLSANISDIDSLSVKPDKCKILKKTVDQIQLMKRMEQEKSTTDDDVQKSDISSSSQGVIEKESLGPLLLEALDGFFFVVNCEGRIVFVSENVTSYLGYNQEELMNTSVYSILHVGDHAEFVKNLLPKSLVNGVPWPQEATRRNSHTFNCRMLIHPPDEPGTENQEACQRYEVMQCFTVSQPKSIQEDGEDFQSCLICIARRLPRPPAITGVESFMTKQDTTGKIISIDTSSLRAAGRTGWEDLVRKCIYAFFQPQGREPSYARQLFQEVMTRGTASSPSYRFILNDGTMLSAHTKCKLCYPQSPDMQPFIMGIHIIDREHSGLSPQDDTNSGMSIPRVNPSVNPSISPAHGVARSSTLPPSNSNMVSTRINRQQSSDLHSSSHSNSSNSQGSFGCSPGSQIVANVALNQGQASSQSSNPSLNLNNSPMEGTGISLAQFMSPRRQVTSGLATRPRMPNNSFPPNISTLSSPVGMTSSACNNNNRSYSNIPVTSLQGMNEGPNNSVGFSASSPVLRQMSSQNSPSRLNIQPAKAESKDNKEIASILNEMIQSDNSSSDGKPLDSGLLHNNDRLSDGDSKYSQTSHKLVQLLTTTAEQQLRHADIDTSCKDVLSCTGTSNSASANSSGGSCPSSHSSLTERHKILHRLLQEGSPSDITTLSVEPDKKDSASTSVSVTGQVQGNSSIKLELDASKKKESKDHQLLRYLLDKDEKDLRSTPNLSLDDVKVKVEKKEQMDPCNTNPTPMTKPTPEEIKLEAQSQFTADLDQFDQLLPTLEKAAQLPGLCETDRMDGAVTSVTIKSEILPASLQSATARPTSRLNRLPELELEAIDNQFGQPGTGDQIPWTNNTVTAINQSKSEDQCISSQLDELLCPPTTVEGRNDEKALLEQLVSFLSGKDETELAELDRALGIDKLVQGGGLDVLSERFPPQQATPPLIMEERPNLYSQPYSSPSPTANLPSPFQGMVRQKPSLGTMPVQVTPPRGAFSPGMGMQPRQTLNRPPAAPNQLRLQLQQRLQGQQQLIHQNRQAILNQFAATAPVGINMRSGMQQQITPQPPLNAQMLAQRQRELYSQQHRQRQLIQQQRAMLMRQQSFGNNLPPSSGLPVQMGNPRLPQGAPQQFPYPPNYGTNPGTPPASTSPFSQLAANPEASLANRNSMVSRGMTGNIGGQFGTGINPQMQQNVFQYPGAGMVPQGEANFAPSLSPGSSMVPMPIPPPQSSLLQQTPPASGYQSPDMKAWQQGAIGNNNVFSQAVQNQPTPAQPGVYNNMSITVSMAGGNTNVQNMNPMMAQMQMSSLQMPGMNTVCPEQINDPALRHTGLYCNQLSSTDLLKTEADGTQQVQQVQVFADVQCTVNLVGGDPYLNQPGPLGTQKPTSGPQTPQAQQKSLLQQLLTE

inhibition, inactive:
O=C1CCC/C1=c1\s/c(=C/c2cccnc2)c(=O)n1-c1ccccc1 25.6%
Cc1cc(CSc2ccccc2)ccc1NC(=O)c1ccc(CN2CCOCC2)cc1 -33.7%
CCCNC(=O)C1(C)CCCN(Cc2cccc(C#N)c2)C1 (stereo not given) 36.4%
COc1ccc(C(=O)c2c(C)c3ccccc3n2CC(O)CNC(C)C)cc1 (stereo not given) -15.4%
COc1cc(C(=O)O)cc(NC(=O)c2ccco2)c1OC -9.74%
COc1ccc(CCC(C)NCc2cc(OC)cc(OC)c2)cc1 (stereo not given) -28.3%
CCOc1ccc(CCN2C(=S)N([C@@H](Cc3ccc(O)cc3)CN3CCC[C@@H]3CN3C(=S)NC[C@@H]3CC(C)C)C[C@@H]2CC(C)C)cc1 -13%
CCOc1cccc(/C=N/NC(=O)c2cccnc2)c1O 17.4%
CN(C)CCNC(=O)c1cccc2nc3c(ccc4ccccc43)nc12 30.5%
CC(O)c1nc2cc([N+](=O)[O-])ccc2n1Cc1ccccc1 (stereo not given) -1.46%
CCN1CCN(c2ccc(S(=O)(=O)N3CCCCC3)cc2NC(=O)/C=C/c2cc(OC)ccc2OC)CC1 -0.69%
CCCn1ncc(/C=N/O)c1C 12.8%
COc1ccccc1OCCn1c(C)c(C=O)c2ccccc21 10.8%
O=C(Nc1ccc2c(c1)N(S(=O)(=O)c1cccs1)CCC2)c1c(F)cccc1F -8.08%
O=C(Nc1ccn(Cc2c(F)c(F)c(F)c(F)c2F)n1)c1ccc(COc2ccccc2Cl)cc1 3.66%
CCOC(=O)C(=O)NNc1ccc(F)cc1 -25.9%
CN(C)S(=O)(=O)c1ccc(N2CCCC2)c(C(=O)OCC(=O)NC2(C#N)CCCCC2)c1 4.07%
CCCCC(=O)Nc1cccn2ncnc12 24.7%
CC1CN(c2nc3ccccc3nc2SCC(=O)Nc2cccc(C(F)(F)F)c2)CC(C)O1 (stereo not given) -15.1%
COc1cccc(C2=CC(=O)CC(C)(C)C2)c1 18.3%
Cc1cccc(-n2ncc3c2CCCC3NC(=O)CCN2CCCCO2)c1C (stereo not given) -0.83%
COc1ccc2c(c1)c(C(C)=O)c(C)n2-c1ccccc1 13.5%
COc1ccc2c(c1)-c1c(ssc1=S)C(C)(C)N2C(=O)CSC1=NCCS1 24.9%
COc1ccc(C(=O)Nc2ccc(Cl)c(S(=O)(=O)N3CCOCC3)c2)cc1 -18.1%
Cc1cc([N+](=O)[O-])nn1CCCC(=O)Nc1ccc(Cl)cc1Cl -11.6%
O=c1[nH]cnc2sc3c(c12)CCCCC3 -0.67%
CCCc1cc(C(=O)N(C)CC(=O)Nc2ccc(OCC)c(OCC)c2)sc1C 20.5%
Cc1csc(NC(=O)c2cc(-c3ccccc3)nc3ccccc23)n1 7.56%
COC(=O)c1ccc2c(c1)NC(=O)c1ccccc1S2 -8.66%
Cn1c(=O)c2[nH]c(Nc3ccccc3)nc2n(C)c1=O -22.1%
Cc1csc2ncnc(NCCc3ccccn3)c12 -2.8%
CN(C)/C=C/C(=O)c1ccn(S(=O)(=O)c2ccccc2)c1 -2.09%
CCOc1ccccc1N1CCN(CC(=O)NC(C)c2ccccc2)CC1 (stereo not given) -9.98%
Cc1ccc(CNc2ncnc3ccc(-c4ccc(CO)o4)cc23)o1 11.8%
COC(C(=O)Nc1ccc(S(=O)(=O)Nc2ccc(C)c(C)c2)cc1)c1ccccc1 (stereo not given) -8.72%
COc1ccc(S(=O)(=O)N(C)C[C@H]2Oc3c(NC(=O)Nc4c(C)noc4C)cccc3C(=O)N([C@H](C)CO)C[C@@H]2C)cc1 6.86%
Cc1ccc(OCC(=O)NNC(=O)c2ccc3c(=O)n4c(nc3c2)CCC4)cc1 -7.39%
CC(C)Cn1c(N)c(C(=O)COC(=O)CC23CC4CC(CC(C4)C2)C3)c(=O)n(C)c1=O 6.72%
Cc1ccc(-c2nc(-c3ccccc3)no2)c(Cl)c1 -51.6%
CC(=O)NC(c1cccs1)c1cc(F)c2cccnc2c1O (stereo not given) 14.3%
